The text below walks through data of PubChem BioAssay (NCI).

About 83,000 compounds went through this panel and 20% of them were active in at least one assay; those are over-represented in the sample as a whole.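 Single-dose data. Exposure time 48 hours. Values below 10 considered active.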 A number with no mark means an inactive call. Active and inactive are the calls of the source.

Among the test systems are DU-145 prostate; K-562 leukemia; MALME-3M melanoma; MDA-MB-231 breast; SF-268 CNS; SF-295 CNS; SF-539 CNS; UACC-257 melanoma; RXF 393 renal; M14 melanoma.
Assay in all cases: NCI-60 one-dose screen, 48 h (100 = growth as untreated, 0 = no growth, -100 = all killed)
Details in all cases: 10 µM unless noted

For the molecule `O=C(NNc1nc2cc(F)ccc2n2c(CO)ccc12)c1cnccn1`, the growth in the assay on DU-145 prostate is 22.7%; in the assay on K-562 leukemia, 8.85% (active); in the assay with MALME-3M melanoma, 10.5%; with MDA-MB-231 breast, 35.9%; in the assay on SF-268 CNS, 20.3%; in the assay with SF-295 CNS, 3.48% (active). Also, the growth in the assay with SF-539 CNS is 3.67% (active); with UACC-257 melanoma, -1.53% (active).
As for `Nc1ncc(-c2ccc3ncnc(Nc4cccc(Cl)c4F)c3c2)cn1`, the growth was 48.9% in the assay with DU-145 prostate; 80.5% in the assay with K-562 leukemia; 49.3% in the assay on MALME-3M melanoma; 55.3% in the assay on MDA-MB-231 breast; 53.8% with SF-268 CNS; 44.9% in the assay with SF-295 CNS. Also, the values for the growth in the assay with SF-539 CNS and in the assay with UACC-257 melanoma were 68.4% and 89.4%, respectively.
As for `c1ccc(C(c2nc3ncncc3[nH]2)N2CSc3nc4ccccc4n3C2)cc1` (stereo not given), the growth was 110% in the assay on DU-145 prostate; 96.5% in the assay with K-562 leukemia; 81.1% with MALME-3M melanoma; 98.9% with MDA-MB-231 breast; 98.1% in the assay with SF-268 CNS; 101% in the assay on SF-295 CNS. Moreover, the growth was 95.3% in the assay on SF-539 CNS and 104% in the assay on UACC-257 melanoma.
On to `CC(C)C[C@@H]1N[C@@]2(C(=O)Nc3ccccc32)[C@@H](c2ccc(F)cc2)[C@@H]1C(=O)c1ccc(O)cc1`, for which the growth was 102% in the assay on DU-145 prostate; 89.7% in the assay with K-562 leukemia; 84.3% with MALME-3M melanoma; 82.4% in the assay on MDA-MB-231 breast; 88.7% in the assay with SF-268 CNS; 100% with SF-295 CNS. The growth is 93.3% in the assay with SF-539 CNS and 112% with UACC-257 melanoma.
On to `O=C(CNc1nc(-c2cccc([N+](=O)[O-])c2)cs1)Nc1cccc([N+](=O)[O-])c1`, for which the growth in the assay with DU-145 prostate was -6.15% (active); with K-562 leukemia it was 8.33% (active); in the assay with MALME-3M melanoma it was -70.8% (active); with MDA-MB-231 breast, -28.8% (active); in the assay with SF-268 CNS, -4.97% (active); in the assay on SF-295 CNS it was 0.245% (active). Besides, the growth in the assay on SF-539 CNS is -29.6% (active); in the assay on UACC-257 melanoma, -13% (active).
Take `Cc1ccc2c(c1)C13C(=C2Br)CCCN1C(=O)c1ccccc13` (stereo not given): the growth in the assay with DU-145 prostate was 102%; in the assay on K-562 leukemia, 46.3%; in the assay with MALME-3M melanoma it was 85.3%; in the assay on MDA-MB-231 breast it was 93.7%; with SF-268 CNS, 90.6%; in the assay with SF-295 CNS, 94.2%. In addition, the growth in the assay on SF-539 CNS was 98.4%; in the assay on UACC-257 melanoma, 93.3%.
For `CCC1=Cc2cc(OC)ccc2OC12C=Cc1cc(OC)ccc1O2` (stereo not given), the growth was 19.9% in the assay on DU-145 prostate; 12.6% in the assay with K-562 leukemia; 58.4% with MALME-3M melanoma; 34.9% in the assay with MDA-MB-231 breast; 39.2% in the assay with SF-268 CNS; 15.7% with SF-295 CNS. The values for the growth in the assay with SF-539 CNS and in the assay with UACC-257 melanoma were -23.7% (active) and 79.6%, respectively.
In the case of `COc1ccccc1NCc1cccn1Cc1ccc(F)cc1`, the growth was 90% with DU-145 prostate; 111% in the assay on K-562 leukemia; 101% with MALME-3M melanoma; 89.4% in the assay on MDA-MB-231 breast; 92.5% in the assay with SF-268 CNS; 104% in the assay on SF-295 CNS. In addition, the growth was 98.6% in the assay on SF-539 CNS and 102% in the assay on UACC-257 melanoma.
With `COc1c(N2CC3CCCNC3C2)c(F)cc2c(=O)c(C(=O)N/N=C/c3ccccc3)cn(C3CC3)c12` (stereo not given), the growth in the assay with DU-145 prostate is 104%; in the assay on K-562 leukemia, 54.1%; in the assay on MALME-3M melanoma, 94.1%; in the assay with MDA-MB-231 breast it was 94.9%; with SF-268 CNS it was 85.2%; with SF-295 CNS, 104%. Besides, the growth with SF-539 CNS was 83.7%; with UACC-257 melanoma it was 106%.
Turning to `COc1cc2oc(-c3cccc(NC(=O)c4cc(N)ccc4Cl)c3)cc(=O)c2c(OC)c1OC`, the growth with DU-145 prostate is 99.7%; with K-562 leukemia, 83.7%; with MALME-3M melanoma, 100%; in the assay on MDA-MB-231 breast it was 87.8%; in the assay with SF-268 CNS, 98.2%; with SF-295 CNS, 91.4%. Also, the values for the growth in the assay with SF-539 CNS and in the assay with UACC-257 melanoma were 94.8% and 127%, respectively.
As for `CC(C)c1ccc(NCc2cn(-c3ccc(C(=O)O)cc3)nc2-c2cc(C(F)(F)F)cc(C(F)(F)F)c2)cc1`, the growth is 89.6% in the assay with DU-145 prostate; 79.8% in the assay on K-562 leukemia; 71% in the assay on MALME-3M melanoma; 91.8% in the assay on MDA-MB-231 breast; 97.2% in the assay on RXF 393 renal; 88.1% with SF-268 CNS. In addition, the growth is 98.5% with SF-295 CNS, 83.6% in the assay with SF-539 CNS, 94.9% with UACC-257 melanoma and 86% in the assay with M14 melanoma.
Turning to `c1ccc(C(c2nc3ncncc3[nH]2)N2CSc3nc4ncncc4n3C2)cc1` (stereo not given), the growth was 34.1% in the assay on DU-145 prostate; 24.8% in the assay with K-562 leukemia; 58.5% with MALME-3M melanoma; 49.7% with MDA-MB-231 breast; 66.8% with SF-268 CNS; 39.6% in the assay with SF-295 CNS. For the same molecule, the growth is 49.5% in the assay on SF-539 CNS and 76% in the assay on UACC-257 melanoma.
For `C=CCn1c(SCC(=O)Nc2ccc(C(=O)/C=C/c3ccc(Cl)cc3)cc2)nnc1-c1c[nH]c2ccccc12`, the growth was 90.6% in the assay with DU-145 prostate; 50.7% in the assay with K-562 leukemia; 83% in the assay on MALME-3M melanoma; 81.5% in the assay on MDA-MB-231 breast; 64% in the assay on SF-268 CNS; 46% with SF-295 CNS. The growth with SF-539 CNS was 75.8%; in the assay on UACC-257 melanoma, 99.6%.
For the molecule `C#Cc1nc(/C=C/C(=O)c2nccn2C)cs1`, the growth in the assay on DU-145 prostate was -45.6% (active); with K-562 leukemia, -16.8% (active); in the assay on MALME-3M melanoma, -75.6% (active); in the assay on MDA-MB-231 breast it was -64.7% (active); in the assay with SF-268 CNS it was -54.2% (active); with SF-295 CNS, -87.8% (active). Besides, the growth in the assay on SF-539 CNS was -82.7% (active); in the assay on UACC-257 melanoma, -19% (active).
Take `COC(=O)C1(C)CCC[C@]2(C)[C@H]3C[C@H]4C(C(C)C)=C[C@]3(CC[C@@H]12)[C@H]1[C@@H]4[C@@H](OC(=O)c2ccco2)CC[C@@H]1OC(=O)c1ccco1` (stereo not given in full): the growth in the assay with DU-145 prostate was 113%; with K-562 leukemia it was 104%; in the assay on MALME-3M melanoma it was 108%; in the assay with MDA-MB-231 breast, 101%; with SF-268 CNS, 108%; with SF-295 CNS it was 98.3%. The growth in the assay on SF-539 CNS was 103%; in the assay with UACC-257 melanoma it was 110%.
Turning to `COc1cc(/C=C2\C(=O)Nc3ccccc32)ccc1OCc1ccc(F)cc1`, the growth with DU-145 prostate is 106%; in the assay with K-562 leukemia it was 104%; in the assay on MALME-3M melanoma, 99.8%; in the assay on MDA-MB-231 breast it was 100%; in the assay with SF-268 CNS, 105%; with SF-295 CNS, 102%. The growth with SF-539 CNS was 102%; with UACC-257 melanoma it was 118%.
